Key:
Assay in all cases: thermal shift delta Tm vs DMSO control; higher = stronger stabilization (binding)
Settings in all cases: 12.5 µM; protein concentration 2 µM
[1] = system: LOC_OS01G57100-cb003
Procedure, shortened: (§1)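 Rice kinase domain constructs were expressed in E. coli, purified, and tested by differential scanning fluorimetry with compound added in DMSO. Each well of a 96-well plate held 19.5 μl of 2 μM kinase in 100 mM potassium phosphate pH 7.5, 150 mM NaCl, 10% glycerol and 5 × SYPRO Orange, and fluorescence was read from 25°C to 95°C at 0.05°C/s. The melting temperature shift is the mean of triplicates, taken against protein with DMSO alone after Boltzmann fitting.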

[2] = system: LOC_OS01G60330-cb001
Procedure, shortened: as §1

[3] = system: LOC_OS01G60700-cb002
Procedure, shortened: as §1

[4] = system: LOC_OS01G63280-cb003
Procedure, shortened: as §1

[5] = system: LOC_OS01G67340-cb003
Procedure, shortened: as §1

[6] = system: LOC_OS01G70970-cb002
Procedure, shortened: as §1

[7] = system: LOC_OS02G07810-cb001
Procedure, shortened: as §1

[8] = system: LOC_OS02G08530-cb003
Procedure, shortened: as §1

[9] = system: LOC_OS02G14120-cb001
Procedure, shortened: as §1

[10] = system: LOC_OS02G17970-cb001
Procedure, shortened: as §1

[11] = system: LOC_OS02G45750-cb003
Procedure, shortened: as §1

[12] = system: LOC_OS02G54510-cb004
Procedure, shortened: as §1

[13] = system: LOC_OS03G04050-cb001
Procedure, shortened: as §1

[14] = system: LOC_OS03G12390-cb001
Procedure, shortened: as §1

[15] = system: LOC_OS03G27990-cb004
Procedure, shortened: as §1

[16] = system: LOC_OS03G50450-cb001
Procedure, shortened: as §1

[17] = system: LOC_OS03G50810-cb003
Procedure, shortened: as §1

[18] = system: LOC_OS04G35114-cb001
Procedure, shortened: as §1

[19] = system: T1, LOC_OS04G38480-cb003
T1 sequence (whole entry): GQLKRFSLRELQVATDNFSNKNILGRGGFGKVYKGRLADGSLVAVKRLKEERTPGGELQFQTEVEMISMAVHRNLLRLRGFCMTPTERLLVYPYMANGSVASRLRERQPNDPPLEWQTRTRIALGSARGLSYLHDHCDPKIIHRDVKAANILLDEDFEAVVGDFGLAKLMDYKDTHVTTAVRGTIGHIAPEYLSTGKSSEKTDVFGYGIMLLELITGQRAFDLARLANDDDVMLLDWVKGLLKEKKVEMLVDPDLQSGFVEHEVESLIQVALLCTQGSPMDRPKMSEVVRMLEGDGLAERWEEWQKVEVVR
Procedure, shortened: as §1

[20] = system: T2, LOC_OS04G41100-cb001
T2 sequence (whole entry): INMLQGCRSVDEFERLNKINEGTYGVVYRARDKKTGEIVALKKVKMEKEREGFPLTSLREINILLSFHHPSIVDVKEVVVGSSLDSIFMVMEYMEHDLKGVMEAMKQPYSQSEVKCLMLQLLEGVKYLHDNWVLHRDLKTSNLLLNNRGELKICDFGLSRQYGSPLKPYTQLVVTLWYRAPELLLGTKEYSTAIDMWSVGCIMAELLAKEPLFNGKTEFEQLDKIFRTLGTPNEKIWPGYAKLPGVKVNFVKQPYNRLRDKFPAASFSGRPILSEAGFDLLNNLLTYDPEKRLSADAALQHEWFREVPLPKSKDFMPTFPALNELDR
Procedure, shortened: as §1

SMILES	thermal shift delta Tm [1] [°C]	thermal shift delta Tm [2] [°C]	thermal shift delta Tm [3] [°C]	thermal shift delta Tm [4] [°C]	thermal shift delta Tm [5] [°C]	thermal shift delta Tm [6] [°C]	thermal shift delta Tm [7] [°C]	thermal shift delta Tm [8] [°C]	thermal shift delta Tm [9] [°C]	thermal shift delta Tm [10] [°C]	thermal shift delta Tm [11] [°C]	thermal shift delta Tm [12] [°C]	thermal shift delta Tm [13] [°C]	thermal shift delta Tm [14] [°C]	thermal shift delta Tm [15] [°C]	thermal shift delta Tm [16] [°C]	thermal shift delta Tm [17] [°C]	thermal shift delta Tm [18] [°C]	thermal shift delta Tm [19] [°C]	thermal shift delta Tm [20] [°C]
Cc1ccc(F)c(NC(=O)Nc2ccc(-c3cccc4[nH]nc(N)c34)cc2)c1 [Linifanib (ABT-869)]	-0.27	4	2.06	4.52	2.81	1.72	1.34	3.05	4.49	0.94	0.85	-0.22	0.3	3.38	1.2	0.4	0.8	2.54	0.22	1.77
O=C1Cc2c([nH]c3ccc(Br)cc23)-c2ccccc2N1 [Kenpaullone]	0.8	2.91	0.89	3.38	1.58	5.88	1.24	1.62	2.5	2.97	6.87	1.11	0.51	5.47	2.21	0.9	2.26	4.7	2.14	2.07
Nc1cccc(-c2cc3c(Oc4cccc(O)c4)ncnc3[nH]2)c1	2.04	0.91	1.51	2.09	0.65	0.81	1.59	1.94	5.81	0.97	5.52	1.7	0.45	5.94	3.84	0.38	1.5	4.56	2.16	1.12
N#Cc1c(NC(=O)c2cccc3ccccc23)sc2c1CCCC2 [JNK Inhibitor IX]	1.35	1.18	0.63	-0.18	0.34	0	0.12	0.47	-0.31	0.76	0.59	-0.12	0.41	-0.14	0.23	0.19	0.38	0.53	1.73	0.46
CC(C)(C)c1cc(NC(=O)Nc2ccc(-c3cn4c(n3)sc3cc(OCCN5CCOCC5)ccc34)cc2)no1 [Quizartinib (AC220)]	0.35	0.35	1.08	0.09	0.36	0.3	0.96	1.36	0.28	1.06	-0.83	0.02	-0.02	0.08	0.09	-0.11	0.82	0.41	0.67	0.81
CC(C)(CO)n1cc(C(=O)c2cncc(NC(=O)Cc3ccc(Cl)cn3)c2)c2cnc(N)nc21	0.95	0.35	0.16	0.14	0.19	0.28	-0.84	0.77	3.51	0.53	1.08	0.19	0.46	0.3	0.39	0.47	0.51	0.51	1.37	0.41
O=C(O)CCC(=O)Nc1ccc(Br)cn1 [Bikinin]	3.66	0.91	0.53	0.52	0.6	0.23	0.66	0.69	0.3	0.9	0.64	0.11	0.3	0.13	0.19	0.33	0.43	0.74	1.47	0.42
Oc1cccc(-c2nc(N3CCOCC3)c3oc4ncccc4c3n2)c1	1.36	1.6	1.37	0.94	0.14	0.33	0.91	0.91	0.49	0.74	-0.07	-0.06	0.32	0.43	0.03	0.47	0.16	0.22	1.17	0.89
CC(C)(C)Cn1c(N)nc2ccc(-c3[nH]c(C(C)(C)C)nc3-c3ccc(F)cc3)nc21	-3.53	-0.79	0.1	-0.16	0.92	-0.04	-0.18	0.38	-1.12	-0.24	0.45	0.25	0.52	-0.25	0.28	0.23	0.13	0.02	0.12	0.22
CCS(=O)(=O)N1CC(CC#N)(n2cc(-c3ncnc4[nH]ccc34)cn2)C1	2.25	0.75	1.26	1.3	0.81	0.39	0.37	1.89	4.11	0.86	2.13	1.15	0.77	1.62	0.66	1.09	0.62	1.29	0.44	0.43
CC(C)Nc1cc(-c2c[nH]c(C(=O)N[C@H](CO)c3cccc(Cl)c3)c2)c(Cl)cn1	2.03	1.73	1.28	0.91	1.23	0.59	1.19	1.18	1.13	1.49	0.06	0.08	0.57	1.86	0.44	0.2	0.3	1.54	1.63	1.97
O=C1NC(=O)/C(=C/c2ccc3nccc(-c4ccncc4)c3c2)S1	0.39	0.51	0.74	-0.17	0.62	0.07	0.58	0.62	3.14	0.7	1.29	0.51	0.38	2.47	0.28	0.79	0.4	7.2	1.96	0.48
